About 860 (61%) of roughly 1,400 compounds were called active. The set was probably picked from earlier hits. These entries were drawn from the full list. Unmarked numbers belong to inactive results.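 How the source made its calls: active means inhibition reaching a set limit, 80% of the first screen's cutoff, at 20 µM in any replicate; inactive means the rest.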
Target: DNA dC->dU-editing enzyme APOBEC-3A (Homo sapiens) (UniProt P31941)
Assay: APOBEC3A deaminase inhibitors, retest, confirmation, selectivity assay for APOBEC3G inhibitor project, biochemical, single concentration, fluorescence readout (AID 493151);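 further: plate controls were DMSO wells with A3A for no effect and wells lacking A3A enzyme for full effect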
Settings: recombinant A3A, ssDNA deaminase UDG fluorescence assay; at 20 µM; stronger effect = higher value

DNA dC->dU-editing enzyme APOBEC-3A (Homo sapiens), sequence (P31941 whole entry, looked up): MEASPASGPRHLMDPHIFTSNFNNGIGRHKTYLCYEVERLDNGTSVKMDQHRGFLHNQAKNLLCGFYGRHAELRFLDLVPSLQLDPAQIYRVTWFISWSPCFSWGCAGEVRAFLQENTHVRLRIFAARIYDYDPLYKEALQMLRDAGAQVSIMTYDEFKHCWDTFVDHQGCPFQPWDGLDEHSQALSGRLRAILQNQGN

| Structure (SMILES) | inhibition |
| --- | --- |
| C[N+]1(CCNC(=O)/C=N/O)CCCCC1 | 73.9% (active) |
| CCCc1nc(-c2cc3cc(C)ccc3[nH]c2=O)no1 | 67.6% (active) |
| O=C(CSc1nc2ccccc2c(=O)[nH]1)Nc1nc(-c2ccc(Br)cc2)cs1 | 42.3% (active) |
| Cc1cc(/C=N/NC(=O)CC2(C)OCCO2)c(C)n1-c1ccc(Cl)c(Cl)c1 | 0.39% |
| COC(=O)C[n+]1cccc2ccccc21 | 67.4% (active) |
| C[N+]1(CC(O)COc2ccccc2)CCN(C(=O)c2ccc([N+](=O)[O-])cc2)CC1 (centres undefined) | 74.8% (active) |
| CC(/C=C/c1ccccc1)=N\NC(=O)C1CC1(C)c1ccccc1 (centres undefined) | -0.43% |
| C=CC1=C(C(=O)O)N2C(=O)[C@@H](NC(=O)/C(=N/OCC(=O)O)c3csc(N)n3)[C@H]2SC1 | 76.3% (active) |
| Cc1nnc(N/N=C/c2ccccn2)[nH]c1=O | -1.88% |
| COc1ccccc1-c1noc(CSc2nc(C)cc(=O)[nH]2)n1 | 36.8% (active) |
| COc1cccc(NC(C)=[N+](C)CCNS(=O)(=O)c2ccc(Cl)cc2)c1 | 29.4% |
| CCN1C(=NCCc2cccnc2)N[C@@H](c2ccccc2)[C@H](C(=O)OC)[C@H]1C | 61.1% (active) |
| CSc1nnc(SCc2nc3sc(C(=O)O)c(C)c3c(=O)[nH]2)s1 | 68.9% (active) |
| CS(=O)(=O)c1ccc2c(c1)SC1=NC(=O)/C(=C/c3ccco3)C(=N)N12 | 33.9% (active) |
| CCn1c(SCC(=O)Nc2cccc(F)c2)nnc1-c1cc2cc(Br)ccc2o1 | 68.4% (active) |
| CCOC(=O)c1ccc(NC(=O)CSc2ncccn2)cc1 | 59% (active) |
| COc1ccc(C)cc1NC(=O)CCCN1C(=O)NC(C)(C)C1=O | 48.1% (active) |
| CCN(CC)CCOC(=O)c1ccc(NC(=O)CNC(=O)c2ccccc2)cc1 | 2.53% |
| COc1cc(/C=N\Nc2ccc([N+](=O)[O-])cn2)ccc1OCC(=O)O | 37.7% (active) |
| CCCN1C2=C(C(=O)CCC2)C(c2ccc(O)c(Br)c2)C2=C1CCCC2=O | -5.86% |
| CCCCNC(=O)CSc1nc2ccc(NC(=O)CSc3nnc(N)s3)cc2s1 | 49.7% (active) |
| CC(=O)Nc1ccc(Nc2cc(C)nc(Nc3ccc(NC(C)=O)cc3)n2)cc1 | 48.6% (active) |
| CC[n+]1cc(C)ccc1/C=C/c1ccc(N(C)C)cc1 | 58.4% (active) |

| Structure (SMILES) | inhibition |
| --- | --- |
| CSc1nnc(-c2ccncc2)n1CCCN1CCCC1=O | 72.4% (active) |
| Cc1ccc(C2=C/C(=C\c3cccnc3)C(=O)O2)cc1 | 19.7% |
| COCCCn1c(Cc2csc(Nc3cccc(Cl)c3)n2)nnc1SCC(=O)OC1CCCCC1 | 72.2% (active) |
| COc1ccc(CNc2nnnn2C)cc1 | -3.03% |
| Cc1ccc(CCCOC(=O)C[N+]2(C)CCCCC2)cc1 | 81.4% (active) |
| C[n+]1ccc(C(=O)NCc2ccccc2)cc1 | 63% (active) |
| CCN(CC)CCCNC(=O)CCn1nc(-c2ccc(Cl)cc2)ccc1=O | -4.91% |
| COc1ccc(CCNC(=O)COC(=O)/C=C/c2cccs2)cc1OC | -7.13% |
| COc1ccc2[nH]c(=O)c(-c3noc(-c4ccc(F)cc4)n3)cc2c1 | 5.11% |
| N#Cc1ccccc1CN1C(=O)S/C(=C/c2cccn2-c2cccc(C(=O)O)c2)C1=O | 53.8% (active) |
| CC[n+]1c(C)n(-c2ccccc2)c2ccc(NC(C)=O)cc21 | 73.8% (active) |
| CC(C)CCOc1ccc(C(=O)C[N+]2(C)CCOCC2)cc1 | 95.7% (active) |
| Cc1csc(SCC(=O)Nc2sccc2C#N)n1 | 0.02% |
| O=C(N/N=C\c1cccnc1)c1cc(-c2ccccc2)nc2c(Cl)cccc12 | -3% |
| COc1ccccc1CCNC(=O)C1CCN(C(=O)/C=C/c2ccccc2)CC1 | 36.9% (active) |
| CCCCCCCC[n+]1cccc(C(=O)N2c3c(nc(N)[nH]c3=O)NC(C)C2C)c1 (centres undefined) | 69.9% (active) |
| CCS(=O)(=O)c1ccc(-c2cccc(NC(=O)c3ccc(Br)o3)c2)nn1 | -5.47% |
| COc1ccc(Cc2nnc(NC(=O)c3ccc(OC)cc3OC)s2)cc1 | -9.68% |
| CC1(C)Oc2ccc3ccc(=O)oc3c2/C(=C/NCCO)C1=O | 71.5% (active) |
| C[N+](C)(CCCCCC[N+](C)(C)CCCN1C(=O)c2cccc3cccc(c23)C1=O)CCCN1C(=O)c2cccc3cccc(c23)C1=O | 35.2% (active) |
| COc1ccc(Br)cc1CN(C)C(=O)C1CC(=O)N(C2CCCC2)C1 (centres undefined) | 27.6% (active) |
| Cc1snc(SCc2c(F)cccc2Cl)c1C#N | 30.3% |
| CCNC(=O)COC(=O)CCNC(=O)c1cccc(C)c1 | 25.7% (active) |

| Structure (SMILES) | inhibition |
| --- | --- |
| CC(=O)Nc1ccc(NC(=O)C2CCCN(S(=O)(=O)c3ccc(Cl)cc3)C2)cc1 (centres undefined) | -5.52% |
| S=C(Nc1cccnc1)Nc1ccccn1 | -2% |
| O=C(Nc1cccc(-c2nc3ccccc3[nH]2)c1)c1ccc(C(=O)Nc2cccc(-c3nc4ccccc4[nH]3)c2)cc1 | 6.82% |
| N#Cc1ccsc1NC(=O)CN1CCN(S(=O)(=O)c2cc(Cl)ccc2Cl)CC1 | 22.2% |
| N#Cc1ncc(C(F)(F)F)cc1Oc1cccnc1 | -4.78% |
| O=C(CSc1nccc(=O)[nH]1)Nc1ccc(N2CCOCC2)c(Cl)c1 | 18.1% |
| CC(Oc1ccc(F)cc1)C(=O)Nc1cc(S(=O)(=O)N2CCOCC2)ccc1N1CCN(C)CC1 (centres undefined) | 55.2% (active) |
| COC(=O)C1=C(C)N(Cc2ccccc2)C(=NCCCOC(C)C)N[C@H]1c1ccccc1 | 77.1% (active) |
| CNc1ccc([N+](=O)[O-])cc1C(=O)O | 0.63% |
| O=C(c1ccc(CS(=O)(=O)c2ccccc2)o1)N1CCN(c2ccccc2)CC1 | 31.7% (active) |
| O=C(COC(=O)c1cnc(Cl)c(Cl)c1)NCc1ccco1 | 19.3% (active) |
| CC1(C)CC(N2CCN(C(c3ccccc3)c3ccccc3)CC2)=CC(=[N+]2CCCCC2)C1 | 58.7% (active) |
| CC1=NN(C(=O)CCc2ccccc2O)C(O)(C(F)(F)F)C1 (centres undefined) | 21.4% |
| Cc1cc2c(cc1C)[n+](C)cn2CC(O)COCC1CC=CCC1 (centres undefined) | 73.1% (active) |
| CCN1C(=NCc2ccc(OC)cc2)N[C@@H](CCc2ccccc2)[C@H](C(=O)NCc2ccc(OC)cc2)[C@H]1C | 32.8% (active) |
| CC(C)c1ccc(/C=C2\NC(=O)NC2=O)cc1 | 67.7% (active) |
| O=C(CNC1CCCCC1)NCC1(c2ccccc2)CCCC1 | 29.8% |
| Cc1ccc(C(=O)N/N=C\c2cc(Br)c(Br)o2)cn1 | 15.2% (active) |
| C[N+](C)(C)CCNC(=O)c1cc[n+](Cc2ccccc2)c(/C=N/O)c1 | 52.7% (active) |
| CCN1C(=NCC(C)C)N[C@@H](CCc2ccccc2)[C@H](C(=O)NCC(C)C)[C@H]1C | 37.8% (active) |
| O=C1c2oc3ccccc3c(=O)c2C(c2cccc(O)c2)N1c1ccccn1 (centres undefined) | -9.88% |
| COc1ccc(NC(=O)CN(C)C(=O)/C=C/c2cn(Cc3ccccc3)nc2-c2cccnc2)cc1 | 30.7% |
| NS(=O)(=O)c1cc(C(=O)OCC(=O)NNC(=O)c2ccccc2)ccc1Cl | 8.76% |

Source: PubChem BioAssay AID493151 (Sanford-Burnham Center for Chemical Genomics, 2011)
